Among all 1,000 compounds or so, about 270 (27%) were called active. Cut-off read from the data, not from the text of the source: active = inhibition above about 14%; inactive = the rest. These entries were drawn from the full list.
biological target: Methyl-CpG-binding domain protein 2 (Homo sapiens) (UniProt Q9UBB5); test: MBD2-DBD methyl-oligonucleotide interaction blockers – biochemical, TR-FRET, DNA-binding domain, human, confirmation (AID 720531); details: TR-FRET MBD2-DBD binding to methylated oligonucleotide; at 4.4 µM; stronger effect = higher value
Sequence (Q9UBB5 whole entry, looked up, the tested form may be a part): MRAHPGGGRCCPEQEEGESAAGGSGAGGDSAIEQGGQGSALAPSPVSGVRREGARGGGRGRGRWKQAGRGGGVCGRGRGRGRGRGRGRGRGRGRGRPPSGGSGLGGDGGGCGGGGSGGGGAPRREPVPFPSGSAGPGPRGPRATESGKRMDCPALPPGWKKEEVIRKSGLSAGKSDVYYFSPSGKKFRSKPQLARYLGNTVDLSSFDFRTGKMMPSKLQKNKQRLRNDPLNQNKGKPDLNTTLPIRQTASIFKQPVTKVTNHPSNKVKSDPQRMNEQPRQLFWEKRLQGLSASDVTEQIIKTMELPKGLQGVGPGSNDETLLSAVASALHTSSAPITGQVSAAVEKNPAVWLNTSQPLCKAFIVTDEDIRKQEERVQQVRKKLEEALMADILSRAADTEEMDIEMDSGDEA

Row | Compound | inhibition
1 | CNC(=O)C[C@H]1C(=O)N(c2ccc(OC)cc2)C[C@@H]1Cc1ccccc1 | 2.83% (inactive)
2 | COC(=O)[C@]12C[C@H](CC(=O)NCCC(C)C)C(=O)N(CCc3ccc(OC)c(OC)c3)C1=C[C@H](C(C)(C)C)O[C@@H]2C | 2.11% (inactive)
3 | CCOc1cc(-c2noc(CCCC(=O)NC3CCCCC3)n2)ccc1OC | 7.12% (inactive)
4 | Cc1cc(C)c2nc3nc(C)cc(C)c3c(N)c2c1 | 45.1% (active)
5 | COc1ccc(-n2cc(-c3ccccc3)c3c(=S)nc[nH]c32)cc1 | 3.57% (inactive)
6 | CCOC(=O)c1ccc(-n2c(CCC(=O)O)ccc2-c2ccccc2)cc1 | -0.54% (inactive)
7 | Cc1c(C=O)n(C)n(-c2ccccc2)c1=O | 6.3% (inactive)
8 | CCN(CC)CCOc1ccc2c(c1)C(=NNC(=O)c1ccccn1)c1cc(OCCN(CC)CC)ccc1-2 | 112% (active)
9 | c1ccc2cc3c(NCCN4CCOCC4)ccnc3cc2c1 | 25% (active)
10 | O=C(CC1CCCCC1)Nc1c2c(nn1-c1ccc(F)cc1)CS(=O)(=O)C2 | 1.28% (inactive)
11 | Cc1cccc(CN2CCN(C3CN(Cc4cn(Cc5cc(C)cc(C)c5)nn4)S(=O)(=O)C3)CC2)c1 (stereo not given) | 1.92% (inactive)
12 | CO/N=C(/CS(=O)(=O)c1ccc(Br)cc1)c1ccc(OC)cc1 | 3.47% (inactive)
13 | C=C1c2c(Cl)ccc(O)c2C(O)=C2C(=O)[C@]3(O)C(O)=C(C(N)=O)C(=O)[C@@H](N(C)C)[C@@H]3[C@@H](O)C12 (stereo not given in full) | 7.25% (inactive)
14 | CN(C(=O)COC(=O)c1cc(-c2ccco2)nc2ccccc12)C1CCS(=O)(=O)C1 (stereo not given) | 32.3% (active)
15 | COc1ccc(OCc2cc(C(=O)NCC3(C)COC3)no2)c(Cl)c1 | -0.36% (inactive)
16 | Cc1ccccc1NC(=O)CN1C(=O)N/C(=C\c2cccn2-c2cccc(C(=O)O)c2)C1=O | 21.2% (active)
17 | Nc1ccccc1C(=O)NC1CCCCNC1=O (stereo not given) | 0.65% (inactive)
18 | CC(C)Oc1ccc(C2NC(=O)NC2=O)cc1 (stereo not given) | 6.62% (inactive)
19 | CCOc1ccc(S(=O)(=O)N2CCC(c3ccccc3)CC2)cc1C(=O)O | 0.33% (inactive)
20 | C=CCN1C(=O)c2ccc(C(=O)N3CCC(C(=O)OCC)CC3)cc2C1=O | 4.08% (inactive)
21 | CCOC(=O)C1C(=O)OC2(CCCC2)C1C(=O)OCC (stereo not given) | 1.9% (inactive)
22 | COC(=O)c1ccc2nc(-c3cccc(Br)c3)c(Cc3ccc(OC)cc3C)n2c1 | 8.39% (inactive)
23 | O=c1ccc2c(-c3ccccc3S(=O)(=O)O)c3ccc(O)c(O)c3oc-2c1O | 94.4% (active)
24 | CC(=O)c1ccccc1NC(=O)COC(=O)C1COc2ccccc2O1 (stereo not given) | -0.13% (inactive)
25 | C=CCN(C(=O)[C@@H](CCCC)[C@@H](O)c1ccc(Cl)cc1)c1ccccc1 | 3.23% (inactive)
26 | COC(=O)c1cccc(NC(=O)c2cccc(N3C(=O)CCC3=O)c2)c1 | 1.64% (inactive)
27 | Cc1cccc(NC(=O)C[C@H]2CC[C@H]3[C@@H](COc4ccc(NC(=O)Nc5ccccc5)cc4C(=O)N3C)O2)c1 | 8.99% (inactive)
28 | C=CCn1c(=S)[nH]c2scc(-c3ccco3)c2c1=O | 27.2% (active)

Row | Compound | inhibition
29 | CN(C)CCNC(=O)c1ccc(Cl)c2cc3ccccc3nc12 | 68.7% (active)
30 | Cc1ccc(C)c(NC(=O)c2ccc(OC(=O)c3ccco3)cc2)c1 | 4.94% (inactive)
31 | C=CC1=C(C(=O)O)N2C(=O)[C@@H](NC(=O)/C(=N\OCC(=O)O)c3csc(N)n3)[C@H]2SC1 | 104% (active)
32 | COC(=O)c1ccc2nc(C3CCCCC3)c(Cc3cccc(F)c3)n2c1 | 4.72% (inactive)
33 | COc1ccccc1C(=O)NNC(=O)CCN1C(=O)/C(=C\c2ccccc2)SC1=S | 1.72% (inactive)
34 | O=C(c1n[nH]c2c1CCC2)N1CCCC(Nc2cccc(F)c2)C1 (stereo not given) | 3.32% (inactive)
35 | CCOC(=O)CCP(=O)(O)C(O)(c1ccccc1)c1ccccc1 | 5.44% (inactive)
36 | COc1ccc2c(c1)c(=Cc1ccc(N(C)C)cc1)c1cc(-c3ccccc3)[n+](C)n12 | 73% (active)
37 | CCOc1ccc(-n2c(SCC(=O)Nc3ccc(OC)cc3)nc3sc4c(c3c2=O)CCN(C)C4)cc1 | 4.44% (inactive)
38 | COc1ccc2[nH]c3c(C)c4cc[n+](C)cc4c(C)c3c2c1 | 109% (active)
39 | CCOc1ccc(N(CC(=O)NCCOc2ccccc2OC)S(=O)(=O)c2ccccc2)cc1 | 2.61% (inactive)
40 | COc1ccc(COC[C@H](CC(C)C)N2CCN(C(=O)c3cccc(C(F)(F)F)c3)CCC2=O)cc1 | 5.45% (inactive)
41 | COC(=O)c1ccc(CSc2nncn2N)cc1 | 1.91% (inactive)
42 | CN(C)[C@@H]1C(=O)C(C(N)=O)=C(O)[C@@]2(O)C(=O)C3=C(O)c4c(O)ccc(Cl)c4[C@@H](O)[C@H]3C[C@@H]12 | 0.76% (inactive)
43 | COc1nc(N(C)C)nc(N2CC(=O)N(CCNS(=O)(=O)c3ccc(C)cc3)C2=N)n1 | 3.06% (inactive)
44 | COC(=O)c1cn(C)c2ccc(S(=O)(=O)N3CC(C)CC(C)C3)cc2c1=O (stereo not given) | 6.67% (inactive)
45 | Cc1ccc(Cc2cnc(N)s2)o1 | 2.75% (inactive)
46 | COc1ccc(CNC(=O)c2c[nH]c3c(OC)cc(OC)cc3c2=O)cc1 | 3.79% (inactive)
47 | Brc1ccc(-c2n(-c3ccccn3)c3ccccc3[n+]2-c2ccccn2)cc1 | 76.4% (active)
48 | CCOC(=O)c1sc(NC(=O)CCN2CCOCC2)c(C(=O)OCC)c1C | 1.01% (inactive)
49 | CCOc1ccc(NC(=O)c2cc(C)nc3ccccc23)cc1 | 1.13% (inactive)
50 | Cc1c(NS(=O)(=O)c2cc(C(=O)NCCc3ccc(F)cc3)cc(Cl)c2Cl)c(=O)n(-c2ccccc2)n1C | 3.66% (inactive)
51 | COC(=O)c1c(NC(=O)c2ccc(S(=O)(=O)N3CCOCC3)cc2)sc2c1CCN(C(C)C)C2 | 23.6% (active)
52 | Cc1ccc(-c2ccnc3nc(Sc4ncc(C(F)(F)F)cc4Cl)nn23)cc1 | 3.6% (inactive)
53 | CCOc1cc(N2CCOCC2)c(OCC)cc1NC(=O)c1cc(C)nc2ccccc12 | 2.46% (inactive)
54 | CC(C)c1nc(CNC(=O)CC2C(=O)NCCN2Cc2cccc(F)c2F)cs1 (stereo not given) | 1.21% (inactive)
55 | Cc1ccc(C(=O)Nc2ccc3c(c2)OCO3)cc1S(=O)(=O)N1CCCCC1 | 5.06% (inactive)
